For eleven molecules, Potency results are on record in PubChem BioAssay AID434931 (National Center for Advancing Translational Sciences (NCATS), 2010).

Records with an inconclusive call do not appear. Active and inactive are the calls of the source. Calls come from the whole dose curve; as a rule, active = well fitted inhibition curve with a large enough effect; inconclusive = small, poorly fitted or top-dose-only effect, or another doubt; inactive = no such curve, though single readings can be large or run the other way.

Neuropeptide S receptor (Homo sapiens), sequence (Q6W5P4 whole entry, looked up): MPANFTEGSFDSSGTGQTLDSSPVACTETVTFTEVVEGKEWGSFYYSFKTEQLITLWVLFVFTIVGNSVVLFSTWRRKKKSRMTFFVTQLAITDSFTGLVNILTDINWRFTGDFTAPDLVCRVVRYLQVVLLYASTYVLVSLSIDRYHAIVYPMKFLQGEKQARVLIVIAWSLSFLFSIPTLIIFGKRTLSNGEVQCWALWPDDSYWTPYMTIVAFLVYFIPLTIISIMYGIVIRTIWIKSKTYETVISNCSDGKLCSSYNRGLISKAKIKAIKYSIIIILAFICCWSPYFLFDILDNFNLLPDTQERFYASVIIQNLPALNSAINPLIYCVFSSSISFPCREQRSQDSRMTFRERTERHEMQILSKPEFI

For the assay, the target named is Neuropeptide S receptor (Homo sapiens) (UniProt Q6W5P4). As to the kind of experiment: Confirmation Concentration-Response Assay for Antagonists of the Neuropeptide S Receptor: Robust Characterization of Calcium Signal Transduction. Conditions: CHO-NPSR cells, NPS-induced calcium fluorescence (FDSS). The text has this:
NIH Chemical Genomics Center [NCGC] NIH Molecular Libraries Probe Production centers Network [MLPCN] MLPCN Grant: X01-DA026210-01 Assay Submitter (PI): Heilig, Markus Alexander NCGC Assay Overview: Neuropeptide S receptor (NPSR), previously known as GPR154, is a recently de-orphanized G protein coupled receptor. Its endogenous ligand is the 20 amino acids peptide Neuropeptide S (NPS). […] NPS and its receptor are found in various tissues. Specifically they are highly expressed in brain areas that have been implicated in modulation of arousal, stress and anxiety. Central administration of NPS in mice produces an unusual profile of activity by inducing wakefulness and arousal, while at the same time suppressing anxiety. Therefore, NPSR may represent a novel drug target for the treatment of sleep and anxiety disorders. To identify NPSR antagonists, we developed a cell-based assay with transfected NPS receptor. NPS can stimulate the production of cAMP as well as release intracellular calcium in Chinese hamster ovary cells stably expressing NPS receptor. This change in intracellular calcium can be detected using a calcium indicator dye on a calcium imaging plate reader system (FDSS). This particular assay uses a high density of sampling across concentration-response space to establish more confidence estimates of potency.
NCGC Assay Protocol Summary: A Chinese hamster ovary (CHO) cell line stably expressing the NPS receptor (CHO-NPSR) was obtained from Dr. Heilig lab at NIAAA and maintained in F-12 Kaighn's media (Invitrogen, Carlsbad, CA, 21127) supplemented with 10 % FBS, 100 units/ml penicillin, 100 ug/ml streptomycin and 250 ug/ml geneticin at 37C, 5% CO2 in a humidified atmosphere. Before the assay, aliquots of cells were frozen and stored at -135C. The assay was performed on a FDSS-7000 kinetic plate reader in 1536-well format. For both agonist (1-220s) and antagonist (221-400s) phases, the maximums of kinetic fluorescence responses were converted separately into text files using the instrument's software data export utility. Data for agonist response were normalized to the controls for basal activity (DMSO only) and 100% activation (NPS). […] AC50 values were determined from concentration-response data modeled with the standard Hill equation. NPS 1536-well FDSS assay protocol: (1) Frozen CHO-NPSR cells were thaw, washed once with fresh media and resuspended in F-12 Kaighn's media supplemented with 10 % FBS, 100 units/ml penicillin and 100 ug/ml streptomycin. Cells were plated at 3 ul/well (1200 cells) to black, clear-bottom, tissue-culture treated 1536-well plates, and then cultured at 37C, 5 % CO2 for 16 to 30 hours. (2) Add 3 ul of calcium dye (from High Performance PBX Calcium Assay Kit, BD Biosciences). The calcium dye was prepared according to the manufactory's instruction. (3) Incubation at 37C, 5 % CO2 for 60 to 120 min. (4) Load plates to FDSS-7000. The following steps were performed on FDSS-7000. (5) Record fluorescent background (Ex 480 nm, Em 520-560 nm) for 10 s. (6) Add 23 nl/well of compound in DMSO solution. The final titration for each compound was between 0.6 nM and 46 uM. Record agonist response for 210 s. (7) Add 2 ul of stimulation reagent (1X HBSS buffer, 0.1% BSA, 60 nM NPS). Record antagonist response for 140 s. Keywords: MLSMR, MLPCN, NIH Roadmap, qHTS, NCGC, NPS, Neuropeptide S Antagonists
Take `Cc1nc2ccccn2c1P(=S)(c1ccccc1)c1ccccc1`: the Potency is 1000 nM (active).
For `Cc1c(P(=S)(c2ccccc2)c2ccccc2)[n+]2ccccc2n1CCCc1ccccc1` the value was 2 nM (active).
Then `Cc1c(P(=S)(c2ccccc2)c2ccccc2)[n+]2ccccc2n1C/C=C/c1ccccc1`, with 0.938 nM (active).
In the case of `Cc1c(P(=S)(c2ccccc2)c2ccccc2)[n+]2ccccc2n1C`, the Potency was 50.4 nM (active).
For `Cc1c(P(=S)(c2ccccc2)c2ccccc2)c2ccccc2n1C` the value was 2830 nM (active); for `Cc1c(P(=S)(c2ccccc2)c2ccccc2)[n+]2ccccc2n1CCc1ccccc1`, 71.2 nM (active).
For `Cc1c(P(=S)(c2ccccc2)c2ccccc2)[n+]2ccccc2n1CCCCc1ccccc1`, the Potency was 1.1 nM (active).
For `C[n+]1cc(P(=S)(c2ccccc2)c2ccccc2)n2ccccc21` the value was 2520 nM (active); for `Cc1c(P(=S)(c2ccccc2)c2ccccc2)[n+]2ccccc2n1CCCCCc1ccccc1`, 12.7 nM (active); for `S=P(c1ccccc1)(c1ccccc1)c1cnc2ccccn12`, 4000 nM (active).
For `Cc1c(P(=S)(c2ccccc2)c2ccccc2)[n+]2ccccc2n1Cc1ccccc1` the value was 31.8 nM (active).
